Results on 30 compounds are retold here after PubChem BioAssay (Tox21).

The source made the active and inactive calls. Unless noted, calls follow the shape of the dose curve; as a rule, active = well fitted curve in the direction sought with a large enough effect in the repeat runs; inconclusive = weak or mixed curves; inactive = no such curve, though single readings can be large; an effect the other way counts as inactive or inconclusive.

Experiment [1] in a line: qHTS assay to identify small molecule agonists of H2AX (AID 1224845; active = well fitted activation curve with a large enough effect in the signal ratio in the repeat runs, not every such curve was filed as active; inconclusive = weak or mixed curves; the % refers to the signal ratio; also: potency is read from the fitted curve at half-maximal effect). Put shortly:
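Phospho-H2AX Ser139 measured by HTRF (ex 320 nm; em 665 and 620 nm) after 24 hr antibody incubation. Compounds, 15 concentrations, 0.76% DMSO, were applied to CHO-K1 cells for 3hr at 37C before lysis.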

Experiment [2] concerns the target Acetylcholinesterase (Homo sapiens) (UniProt P22303). Put plainly: Acetylcholinesterase (AChE) small molecule antagonists: colormetric cell-based qHTS assay (AID 1347395; calls by dose curve; also: nearly all actives have a fitted effect of over 30% in size). The gist of the method:
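Colorimetric readout: DTNB quantifies thiocholine from acetylthiocholine hydrolysed by endogenous AChE of SH-SY5Y cells (2,000/well, plated overnight). Compound pretreatment 30 min, substrate incubation 90 min, both 37 C.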
For orientation: Quantitative high-throughput screening tests each substance at several concentrations.

Experiment [3] shares this target. Put plainly: Acetylcholinesterase (AChE) small molecule antagonists: enzyme-based qHTS assay (AID 1347397; calls by dose curve; also: nearly all actives have a fitted effect of over 55% in size). To be noted: Potency: AChE enzyme activity inhibition; outcome: AChE enzyme activity inhibition. The gist of the method: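 Absorbance-based detection of thiocholine with DTNB served as the read-out. Recombinant human AChE was exposed to compound for 30 min at RT before a 10 min RT incubation with acetylthiocholine.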

The target is the same in experiment [4]. Put plainly: Acetylcholinesterase (AChE) small molecule antagonists: fluorescence cell-based qHTS assay (AID 1347398; calls by dose curve; also: nearly all actives have a fitted effect of over 50% in size). To be noted: Potency: AChE activity; outcome: AChE activity. The gist of the method: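 Fluorimetric cell-based assay: intact SH-SY5Y cells, 30 min compound preincubation at 37 C, acetylthiocholine substrate with thiol probe Thiolite Green, 40 min RT development, fluorescence 490/520 nm.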

For experiment [5] the target is unchanged. Put plainly: Acetylcholinesterase (AChE) small molecule antagonists: enzyme-based qHTS assay with human liver microsomes (AID 1347399; calls by dose curve; also: nearly all actives have a fitted effect of over 60% in size). To be noted: Potency: qHTS inhibition; outcome: qHTS inhibition. The gist of the method: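 Recombinant human AChE (50 mU/mL in the enzyme mix) and human liver microsomes (0.25 mg/mL final) were preincubated with compound and NADPH (0.25 mg/mL final) for 30 min at 37 C. Acetylthiocholine/DTNB was then added; thiocholine was read colorimetrically after 10 min at room temperature.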

Experiment [6] deals with Glucocorticoid receptor (Homo sapiens) (UniProt P04150). The experiment in a line: qHTS assay to identify small molecule antagonists of the glucocorticoid receptor (GR) signaling pathway (AID 720692; active = well fitted inhibition curve with a large enough effect in the signal ratio in the repeat runs, not every such curve was filed as active; inconclusive = weak or mixed curves, or effect the other way; inactive = no such curve, though single readings can be large or run the other way; the % refers to the signal ratio; also: potency is read from the fitted curve at half-maximal effect). The gist of the method: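 Fluorescence from cleaved LiveBLAzer B/G FRET substrate reports GRE-driven beta-lactamase in HeLa cells; compounds are tested against 5 nM dexamethasone (final) over 18 h at 37 C, substrate incubation 2 h at room temperature.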
Chain of Glucocorticoid receptor (Homo sapiens) (P04150 whole entry, looked up): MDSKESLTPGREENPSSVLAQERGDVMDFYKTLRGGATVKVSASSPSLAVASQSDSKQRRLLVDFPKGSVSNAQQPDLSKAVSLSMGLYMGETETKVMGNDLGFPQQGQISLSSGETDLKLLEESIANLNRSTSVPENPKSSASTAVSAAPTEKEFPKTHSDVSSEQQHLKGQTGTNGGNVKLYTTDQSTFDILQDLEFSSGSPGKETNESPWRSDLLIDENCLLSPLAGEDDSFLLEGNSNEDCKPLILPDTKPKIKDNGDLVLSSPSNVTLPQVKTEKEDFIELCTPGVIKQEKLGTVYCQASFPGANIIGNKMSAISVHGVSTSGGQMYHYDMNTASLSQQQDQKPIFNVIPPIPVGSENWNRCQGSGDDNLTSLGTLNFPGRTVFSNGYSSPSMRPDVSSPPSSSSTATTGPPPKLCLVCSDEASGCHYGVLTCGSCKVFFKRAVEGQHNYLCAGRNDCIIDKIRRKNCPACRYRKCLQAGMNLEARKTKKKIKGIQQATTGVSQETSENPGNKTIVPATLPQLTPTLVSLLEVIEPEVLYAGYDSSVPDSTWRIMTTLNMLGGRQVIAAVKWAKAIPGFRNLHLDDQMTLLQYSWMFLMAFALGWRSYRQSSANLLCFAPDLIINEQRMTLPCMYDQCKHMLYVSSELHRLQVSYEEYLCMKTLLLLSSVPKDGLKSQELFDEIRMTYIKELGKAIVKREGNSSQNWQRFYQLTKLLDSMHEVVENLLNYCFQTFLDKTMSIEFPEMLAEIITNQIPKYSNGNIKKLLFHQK

For experiment [7], the target named is Androgen receptor (Homo sapiens) (UniProt P10275). Put plainly: qHTS assay to identify small molecule antagonists of the androgen receptor (AR) signaling pathway (AID 743035; active = well fitted inhibition curve with a large enough effect in the signal ratio in the repeat runs, not every such curve was filed as active; inconclusive = weak or mixed curves, or effect the other way; inactive = no such curve, though single readings can be large or run the other way; the % refers to the signal ratio). Put shortly: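 Cell line: GeneBLAzer AR-UAS-bla GripTite (HEK293). Stimulus: R1881 added after compound. Exposure: 16 h, 37C, 5% CO2. Readout: LiveBLAzer B/G FRET fluorescence after 2 h at room temperature.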
Chain of Androgen receptor (Homo sapiens) (P10275 whole entry, looked up): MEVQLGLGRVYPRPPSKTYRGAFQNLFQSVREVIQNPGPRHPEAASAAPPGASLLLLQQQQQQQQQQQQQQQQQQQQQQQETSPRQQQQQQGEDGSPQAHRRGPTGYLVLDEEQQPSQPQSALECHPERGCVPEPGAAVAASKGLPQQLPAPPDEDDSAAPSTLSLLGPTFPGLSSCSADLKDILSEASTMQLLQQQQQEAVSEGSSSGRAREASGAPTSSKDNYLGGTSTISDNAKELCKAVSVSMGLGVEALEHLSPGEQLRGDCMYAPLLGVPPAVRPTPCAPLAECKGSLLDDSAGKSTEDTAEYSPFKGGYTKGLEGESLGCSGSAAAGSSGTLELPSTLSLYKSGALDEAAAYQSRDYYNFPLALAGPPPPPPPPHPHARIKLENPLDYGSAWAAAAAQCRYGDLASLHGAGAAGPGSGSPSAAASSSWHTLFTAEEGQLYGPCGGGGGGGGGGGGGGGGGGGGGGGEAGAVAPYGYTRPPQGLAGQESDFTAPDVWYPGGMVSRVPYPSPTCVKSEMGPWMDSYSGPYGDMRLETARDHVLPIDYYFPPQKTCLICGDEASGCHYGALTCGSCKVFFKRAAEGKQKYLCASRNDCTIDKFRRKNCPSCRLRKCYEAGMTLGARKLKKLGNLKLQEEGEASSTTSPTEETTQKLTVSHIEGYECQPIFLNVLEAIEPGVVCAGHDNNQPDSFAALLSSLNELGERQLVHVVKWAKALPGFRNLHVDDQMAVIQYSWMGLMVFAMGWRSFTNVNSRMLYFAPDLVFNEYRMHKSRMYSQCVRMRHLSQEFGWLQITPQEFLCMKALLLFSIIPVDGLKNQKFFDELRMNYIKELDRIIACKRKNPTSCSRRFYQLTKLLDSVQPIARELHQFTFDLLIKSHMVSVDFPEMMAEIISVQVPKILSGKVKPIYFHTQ

Experiment [8] has the same target. Put plainly: qHTS assay to identify small molecule agonists of the androgen receptor (AR) signaling pathway using the MDA cell line (AID 743040; also: nearly all actives have a fitted effect of over 20% in size; also: potency is read from the fitted curve at half-maximal effect). The gist of the method:
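After a 5 h incubation at 37C and 0% CO2, MDA-kb2 reporter cells were dosed with compounds in DMSO and kept 16 h under the same conditions. Luciferase activity was then read as luminescence with ONE-Glo.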

For experiment [9] the target is unchanged. The experiment in a line: qHTS assay to identify small molecule antagonists of the androgen receptor (AR) signaling pathway using the MDA cell line (AID 743042; also: nearly all actives have a fitted effect of over 55% in size; also: potency is read from the fitted curve at half-maximal effect). Put shortly:
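Antagonist mode: compounds plus R1881 agonist added to MDA-kb2 AR-luc cells, incubated 16 h at 37C. Luciferase reporter luminescence quantified, with multiplexed CellTiter-Fluor readout for cell viability.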

Experiment [10] concerns the target Nuclear receptor subfamily 1 group I member 2 (Homo sapiens) (UniProt O75469). Put plainly: CYP3A4 induction through human pregnane X receptor (PXR) by small molecules, qHTS assay (AID 1346984). Also: nearly all actives have a fitted effect of over 40% in size. Also: potency is read from the fitted curve at half-maximal effect. Put shortly:
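DPX-2 reporter cells; 24h cpd, 37C; Luciferin-IPA 3uM final x3h; One-Glo 30 min RT; lumi read.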

The target in experiment [11] is Estrogen receptor (Homo sapiens) (UniProt P03372). The experiment in a line: qHTS assay to identify small molecule agonists of the estrogen receptor alpha (ER-alpha) signaling pathway using the BG1 cell line (AID 743079). Also: nearly all actives have a fitted effect of over 20% in size.
Chain of Estrogen receptor (Homo sapiens) (P03372 whole entry, looked up): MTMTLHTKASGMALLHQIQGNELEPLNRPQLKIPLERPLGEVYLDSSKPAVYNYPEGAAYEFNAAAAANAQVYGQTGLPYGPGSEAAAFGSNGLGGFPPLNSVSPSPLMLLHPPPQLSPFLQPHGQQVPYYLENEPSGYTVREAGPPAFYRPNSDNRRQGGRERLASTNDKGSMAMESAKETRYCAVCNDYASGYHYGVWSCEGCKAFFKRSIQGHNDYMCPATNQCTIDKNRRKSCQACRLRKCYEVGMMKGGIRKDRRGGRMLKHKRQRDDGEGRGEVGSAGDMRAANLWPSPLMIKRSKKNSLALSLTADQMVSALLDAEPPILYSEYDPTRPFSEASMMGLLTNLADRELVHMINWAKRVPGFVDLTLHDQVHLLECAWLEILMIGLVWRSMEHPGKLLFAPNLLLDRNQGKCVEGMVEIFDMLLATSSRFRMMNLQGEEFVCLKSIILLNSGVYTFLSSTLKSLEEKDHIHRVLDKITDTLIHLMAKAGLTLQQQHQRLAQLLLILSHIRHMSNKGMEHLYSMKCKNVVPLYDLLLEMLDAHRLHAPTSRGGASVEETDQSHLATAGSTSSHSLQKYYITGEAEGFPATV
Experiment [12] in a line: Caspase-3/7 induction in HepG2 cells by small molecules, qHTS assay (AID 1346978). Also: nearly all actives have a fitted effect of over 15% in size. The gist of the method: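 Caspase-3/7 induction was measured by Caspase-Glo 3/7 luminescence (30 min, room temperature) after a 17 hr compound exposure of wild-type HepG2 cells seeded at 2,000 per well and pre-incubated 5 hr.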
Experiment [13] has as its target Androgen receptor (Homo sapiens) (UniProt P10275). Put plainly: qHTS assay to identify small molecule agonists of the androgen receptor (AR) signaling pathway (AID 743036; active = well fitted activation curve with a large enough effect in the signal ratio in the repeat runs, with a control signal flat, not every such curve was filed as active; inconclusive = weak or mixed curves, or effect the other way; inactive = no such curve, though single readings can be large or run the other way; the % refers to the signal ratio). The gist of the method:
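Activation was read as beta-lactamase FRET signal from LiveBLAzer B/G substrate, added for 2 h at room temperature. Before that, GeneBLAzer AR-UAS-bla GripTite (HEK293) cells had 16 h compound exposure at 37C.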

For experiment [14], the target named is Luciferin 4-monooxygenase (Photinus pyralis) (UniProt P08659). Put plainly: qHTS assay to identify small molecule inhibitors of firefly luciferase (AID 1224835). Also: series mostly up to about 120 µM; nearly all actives have a fitted effect of over 25% in size. Put shortly:
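Inhibition of purified Photinus luciferase is measured by luminescence. Substrate levels (D-luciferin, ATP) sit at their KM values. Each compound is tested in a concentration series.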

The nature of experiment [15]: qHTS RealTime-Glo MT Cell Viability Assay in HEK293 cells - 0 hour (AID 1224880). Also: top concentration of the series differs between compounds; nearly all actives have a fitted effect of over 45% in size. Put shortly:
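qHTS format; HEK293 cells with NanoLuc/prosubstrate reagent, 37 C/5% CO2 for 5 h pre-dosing; compounds 23 nL in DMSO; luminescence at each time point reflects viable cells.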

Experiment [16] is described as follows: qHTS assay to identify small molecule antagonists of the progesterone receptor (PR) signaling pathway - cell viability counter screen (AID 1346798). Also: series mostly up to about 92 µM; nearly all actives have a fitted effect of over 50% in size. Put shortly: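 Cytotoxicity read as CellTiter-Glo luminescence (30 min, room temperature) in the same wells as the beta-lactamase readout. HEK293T PR-UAS-bla cells in charcoal-stripped 2% FBS received compound and R5020, then 16 h at 37C, 5% CO2.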

The nature of experiment [17]: qHTS assay to identify small molecule agonists of the estrogen related receptor signaling pathway with the pleiotropic PPARgamma coactivator (PGC) from Tox21 10K library (AID 1224842). Also: potency is read from the fitted curve at half-maximal effect; nearly all actives have a fitted effect of over 15% in size. Put shortly:
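Luminescence from One-Glo (30 min, room temperature) measured after PGC/ERR cells had 18 h at 37 C with pinned compound (23 nL in DMSO). Cells had been seeded at 2,000 per well and pre-incubated 6 h.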

Experiment [18] can be described thus: qHTS assay to identify small molecule antagonists of the estrogen receptor alpha (ER-alpha) signaling pathway using the BG1 cell line in the presence of 0.1 nM 17-beta-estradiol - cell viability counter screen (AID 1259241). Also: nearly all actives have a fitted effect of over 40% in size. Put shortly:
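Cytotoxicity counter-screen: live-cell protease activity measured by fluorescence (30 min reagent step) in the same wells. Cells were VM7Luc4E2 with endogenous ER-alpha and ERE-driven luciferase, treated 22 hr at 37C alongside 0.1 nM 17beta-estradiol final.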

Experiment [19] is described as follows: qHTS assay to identify small molecule antagonists of the androgen receptor (AR) signaling pathway using the MDA cell line in the presence of 0.5 nM R1881 - cell viability counter screen (AID 1259242). Also: nearly all actives have a fitted effect of over 45% in size. Put shortly:
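Fluorescence from CellTiter-Fluor, which reports protease activity of live cells, was read 30 min after reagent addition to MDA-kb2 cells that had been incubated 16 hr with compound and 0.5 nM R1881.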

Experiment [20] deals with Estrogen receptor (Homo sapiens) (UniProt P03372). The experiment in a line: qHTS assay to identify small molecule antagonists of the estrogen receptor alpha (ER-alpha) signaling pathway (AID 743069; active = well fitted curve in the direction sought with a large enough effect in the signal ratio in the repeat runs, not every such curve was filed as active; inconclusive = weak or mixed curves, or effect the other way; inactive = no such curve, though single readings can be large or run the other way; the % refers to the signal ratio; also: potency is read from the fitted curve at half-maximal effect). Put shortly: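 Compound effects are measured against 17beta-estradiol stimulation in HEK293 cells with a UAS-controlled beta-lactamase reporter for ER-alpha. Exposure lasts 18 hr at 37C; LiveBLAzer B/G FRET substrate follows for 2 hr at room temperature.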

Chain of Luciferin 4-monooxygenase (Photinus pyralis) (P08659 whole entry, looked up): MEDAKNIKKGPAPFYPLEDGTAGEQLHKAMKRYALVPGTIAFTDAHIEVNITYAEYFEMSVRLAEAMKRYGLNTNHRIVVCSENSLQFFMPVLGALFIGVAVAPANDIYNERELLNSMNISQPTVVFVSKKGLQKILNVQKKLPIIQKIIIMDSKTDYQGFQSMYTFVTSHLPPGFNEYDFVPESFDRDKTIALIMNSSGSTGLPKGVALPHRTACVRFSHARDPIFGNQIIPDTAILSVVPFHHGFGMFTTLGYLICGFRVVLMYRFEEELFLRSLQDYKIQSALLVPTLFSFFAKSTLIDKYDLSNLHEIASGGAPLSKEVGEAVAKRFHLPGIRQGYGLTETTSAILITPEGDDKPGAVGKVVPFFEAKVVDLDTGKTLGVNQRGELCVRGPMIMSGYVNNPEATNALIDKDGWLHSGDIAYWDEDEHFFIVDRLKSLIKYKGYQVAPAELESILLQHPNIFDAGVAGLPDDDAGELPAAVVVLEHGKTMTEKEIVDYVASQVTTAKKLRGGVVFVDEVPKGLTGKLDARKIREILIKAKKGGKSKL
Chain of Acetylcholinesterase (Homo sapiens) (P22303 whole entry, looked up): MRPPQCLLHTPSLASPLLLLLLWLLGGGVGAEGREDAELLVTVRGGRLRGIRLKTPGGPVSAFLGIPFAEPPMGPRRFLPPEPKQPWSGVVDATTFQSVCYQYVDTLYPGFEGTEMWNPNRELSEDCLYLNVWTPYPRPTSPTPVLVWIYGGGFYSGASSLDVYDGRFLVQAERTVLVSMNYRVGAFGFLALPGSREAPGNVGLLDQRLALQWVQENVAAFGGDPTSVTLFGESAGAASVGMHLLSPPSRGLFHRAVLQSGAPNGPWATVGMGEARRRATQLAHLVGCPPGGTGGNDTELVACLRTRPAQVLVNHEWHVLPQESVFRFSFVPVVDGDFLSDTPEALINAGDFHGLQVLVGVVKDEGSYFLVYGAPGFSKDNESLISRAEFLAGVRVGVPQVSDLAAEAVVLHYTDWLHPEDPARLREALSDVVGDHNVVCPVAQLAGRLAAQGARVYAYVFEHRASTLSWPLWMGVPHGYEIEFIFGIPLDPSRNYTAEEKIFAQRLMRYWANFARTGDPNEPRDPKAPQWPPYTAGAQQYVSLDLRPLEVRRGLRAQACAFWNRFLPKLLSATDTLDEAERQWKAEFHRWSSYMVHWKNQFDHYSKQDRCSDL

For `ClC(Cl)(Cl)c1ccc(C(Cl)(Cl)Cl)cc1`, the Potency in [1] is 112 µM (active). Also, the Potency result in experiment [2], in experiment [3], in experiment [4] and in experiment [5] was “inactive” throughout.
`Oc1ccc(Cl)cc1Cc1cc(Cl)ccc1O`: the Potency entry in [2], in experiment [3], in experiment [4] and in experiment [5] was “inactive” throughout.
For `CN1[C@@H]2CC[C@@H]1CC(OC(=O)C(CO)c1ccccc1)C2` (stereo not given in full), the Potency result in experiment [1] was “inactive”.
With `C[C@@H](CO)NC(=O)[C@@H]1C=C2c3cccc4[nH]cc(c34)C[C@H]2N(C)C1`, the Potency result in experiment [6], in [7], in experiment [9] and in experiment [10] was “inactive” throughout. In addition, in [8], the Potency is 26.6 µM (active).
On to `COc1ccc(OC)c([C@@H](O)[C@H](C)N)c1`, for which the Potency result in experiment [6], in experiment [8], in experiment [9], in [11] and in experiment [10] was “inactive” each time.
In the case of `Cc1cccc([N+](=O)[O-])c1C`, the Potency entry in [1], in [12], in [2], in experiment [3], in [4] and in experiment [5] was “inactive” throughout.
Take `C=CCOC(=O)c1ccccc1C(=O)OCC=C`: the Potency result in experiment [1], in experiment [2], in experiment [3], in experiment [4] and in experiment [5] was “inactive” in each case.
`CCC(=O)O[C@]1(c2ccccc2)CCN(C)C[C@H]1C`: the Potency entry in [7], in experiment [13], in [8], in experiment [9], in [11] and in experiment [10] was “inactive” throughout.
Turning to `CCCCCCCC#N`, the Potency result in experiment [1], in [12], in experiment [2], in [3], in experiment [4] and in [5] was “inactive” each time.
Turning to `C[N+]1(C)[C@@H]2CC(OC(=O)[C@H](CO)c3ccccc3)C[C@H]1[C@@H]1O[C@@H]12` (stereo not given in full), the Potency entry in experiment [2], in experiment [3], in [4] and in experiment [5] was “inactive” each time.
With `Cc1ccc(O)cc1C`, the Potency result in [14] and in experiment [16] was “inactive” throughout. For the same compound, the outcome in experiment [15] was inactive.
As to `O=C1OC(=O)c2c(Br)c(Br)c(Br)c(Br)c21`, the Potency result in experiment [1], in experiment [12], in experiment [2], in [3], in experiment [4] and in experiment [5] was “inactive” throughout.
As to `CCCCCCCCCc1ccc(OCCOCCO)cc1`, the Potency result in experiment [1], in experiment [3], in experiment [4] and in experiment [5] was “inactive” in each case.
On to `O=Nc1ccc(Nc2ccccc2)cc1`, for which, in experiment [17], the Potency was 9.74 µM (active). Besides, the Potency entry in experiment [12], in experiment [2], in experiment [3], in [4] and in experiment [5] was “inactive” each time.
On to `O=S(=O)(O)c1cc(O)ccc1O`, for which the Potency entry in [6], in experiment [18] and in experiment [19] was “inactive” each time.
In the case of `Cc1ccc2ccccc2c1C`, the Potency result in experiment [14] and in experiment [16] was “inactive” each time. The compound was classed as inactive in experiment [15].
Regarding `CCCCC[C@@H](O)C1C(=O)OC(C)[C@H](O)/C=C/C=C/C=C/C=C/C=C(\C)C(O)C(O)C(O)C[C@H](O)C[C@H](O)C[C@H](O)C[C@H](O)C[C@@H]1O` (stereo not given in full), the Potency result in experiment [6], in experiment [20], in experiment [11] and in experiment [10] was “inactive” throughout.
For `CNC(=O)OCC[N+](C)(C)C`, the Potency entry in experiment [6], in [20], in experiment [11] and in experiment [10] was “inactive” each time.
For `CCC(=O)O[C@@](Cc1ccccc1)(c1ccccc1)[C@@H](C)CN(C)C`, the Potency result in [10] is “inactive”.
For the compound `CN1[C@H]2CC[C@@H]1[C@@H](C(=O)O)[C@@H](OC(=O)c1ccccc1)C2`, the Potency result in [11] and in experiment [10] was “inactive” throughout.
`CC(=O)OO`: the Potency entry in [11] and in experiment [10] was “inactive” in each case.
As to `O=C(OCCN1CCCCC1)C(O)(c1ccccc1)c1ccccc1`, the Potency entry in [20], in experiment [11] and in [10] was “inactive” each time.
For `CNC(=O)Oc1ccccc1C(=O)Nc1ccccc1`, the Potency result in [6], in experiment [8], in experiment [9] and in experiment [20] was “inactive” each time. Further, the Potency in experiment [10] is 14.1 µM (active).
With `CC(Cc1ccccc1)NC=O` (stereo not given), the Potency result in experiment [10] is “inactive”.
As for `CCNCC(O)c1cccc(O)c1` (stereo not given), the Potency entry in [6], in experiment [20], in [11] and in experiment [10] was “inactive” each time.
For the compound `CC(=O)O[C@H]1C[C@H](O[C@H]2[C@@H](O)C[C@H](O[C@H]3[C@@H](O)C[C@H](OC4CC[C@@]5(C)[C@H](CC[C@@H]6[C@@H]5CC[C@]5(C)[C@@H](C7=CC(=O)OC7)CC[C@]65O)C4)O[C@@H]3C)O[C@@H]2C)O[C@H](C)[C@H]1O[C@@H]1O[C@H](CO)[C@@H](O)[C@H](O)[C@H]1O` (stereo not given in full), the Potency in [9] is 1.68 µM (active). Also, the Potency entry in [10] is “inactive”.
As for `Cc1nnc2n1-c1ccc(Cl)cc1C(c1ccccc1)=NC2`, the Potency was 6.01 µM (active) in experiment [6] and 21.3 µM [inconclusive] (active) in experiment [20]. Moreover, in experiment [10], the Potency result was “inactive”.
As to `CC(N)Cc1ccc(O)cc1` (stereo not given), the Potency entry in [6], in experiment [11] and in experiment [10] was “inactive” in each case.
Take `O=C1CN(O)C(c2ccccc2)=c2cc(Cl)ccc2=N1`: the Potency entry in [6], in experiment [7], in [13], in experiment [8], in experiment [9] and in experiment [10] was “inactive” throughout.
`c1csc(C2(N3CCCCC3)CCCCC2)c1`: the Potency entry in [20], in experiment [11] and in experiment [10] was “inactive” each time.
